# Measurements: PubChem BioAssay
# A number with no mark means an inactive call. The list shows a part of the results. Activity calls are given as the source filed them.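 Rule for the calls, unless noted: active = inhibition above the hit cutoff set in the earlier primary screen (cut at about 27% in these data); inactive = the rest.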
# Key:
# [1] = molecular target: Protein phosphatase methylesterase 1 (Homo sapiens) (UniProt Q9Y570); assay: PME-1 inhibitor activity retest, confirmation, biochemical, fluorescence polarization, FP-Rh probe, triplicate (AID 2171); conditions: recombinant PME-1, FP-Rh probe fluorescence polarization; at 5.9 µM; stronger effect = higher value;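 note: 0% = enzyme with DMSO and 100% = wells lacking PME-1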
# [2] = StAR promoter reporter inhibitors, counter-screen for LRH-1 inverse agonist project, cell-based, luminescence, high throughput (AID 651611; in the data active = inhibition above about 28%); conditions: StAR promoter luciferase reporter counterscreen, at 3.6 µM, stronger effect = higher value
# [3] = molecular target: Nuclear receptor subfamily 5 group A member 2 (Homo sapiens) (UniProt O00482); assay: LRH-1 (NR5A2) inverse agonists, retest, confirmation, cell-based, luminescence (AID 651613; in the data active = inhibition above about 42%;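 note: HEK293T cells co-transfected with LRH-1 and StAR promoter luciferase reporter; 0% = vehicle wells and 100% = parental cells lacking receptor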); conditions: cell-based LRH-1 luciferase reporter, inverse agonism; at 3.6 µM; stronger effect = higher value
# [4] = molecular target: Steroidogenic factor 1 (Homo sapiens) (UniProt Q13285); assay: SF1 (NR5A1) inverse agonists, counter-screen for LRH-1 inverse agonist project, cell-based, luminescence, high throughput (AID 651614; in the data active = inhibition above about 44%;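 note: cells cotransfected with StAR promoter reporter and SF1 expression vector; 0% = vehicle on cells with receptor and 100% = vehicle on cells lacking receptor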); conditions: cell-based SF1 luciferase reporter, at 3.6 µM, stronger effect = higher value
# [5] = VP16 transactivation reporter inhibitors, counter-screen for LRH-1 inverse agonist project, cell-based, luminescence, high throughput (AID 651615; in the data active = inhibition above about 33%); conditions: Gal4-VP16 luciferase reporter cells, at 3.6 µM, stronger effect = higher value
# [6] = tested on: transactivating tegument protein VP16 (Human herpesvirus 1); assay: VP16 transactivation reporter inhibitors, counter-screen for SRC2 inhibitor project, cell-based, luminescence, single concentration (AID 652007; in the data active = inhibition above about 36%); conditions: cell-based VP16 transactivation luciferase reporter, at 8.9 µM, stronger effect = higher value
# [7] = molecular target: Nuclear receptor coactivator 2 (Homo sapiens) (UniProt Q15596); assay: SRC2 coactivator transcriptional activity inhibitors, confirmation, cell-based, luminescence, HEK293, triplicate (AID 652008;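 active = mean inhibition above 46.5%, the solvent-only control mean plus 3 SD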;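 note: 0% = DMSO-treated cells and 100% = Gossypol at 36 µM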); conditions: HEK293 GAL4-SRC2 luciferase reporter, at 8.9 µM, stronger effect = higher value
# [8] = molecular target: Glutathione S-transferase omega-1 (Homo sapiens) (UniProt P78417); assay: GSTO1 inhibitor hit confirmation, counter-screen for RBBP9 inhibitor project, biochemical, fluorescence polarization, triplicate (AID 2176;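 active = inhibition above the primary screen's cutoff, its mean inhibition plus 3 SD, cut at about 35% in these data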;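 note: loss of polarization as inhibitors block binding of rhodamine sulfonate ester activity probe; 0% = GSTO1 with DMSO and 100% = wells lacking GSTO1 enzyme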); conditions: recombinant GSTO1, probe fluorescence polarization; at 5.96 µM; stronger effect = higher value
# [9] = molecular target: Nuclear receptor coactivator 3 (Homo sapiens) (UniProt Q9Y6Q9); assay: SRC3 coactivator transcriptional activity inhibitors, confirmation, cell-based, luminescence, quadruplicate (AID 588792;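 active = mean inhibition over 43.08%, the solvent-only control mean plus 3 SD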;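 note: 0% = DMSO treated cells and 100% = gossypol at 36 µM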); conditions: HEK293 GAL4-SRC3 luciferase reporter, at 3.6 µM, stronger effect = higher value
# [10] = tested on: transactivating tegument protein VP16 (Human herpesvirus 1), Gal4-VP16 luciferase reporter; assay: VP16 transactivation inhibitors, counter-screen for SRC3 inhibitor project, cell-based, luminescence, high throughput (AID 588794; in the data active = inhibition above about 30%); conditions: mammalian cells, VP16-driven luciferase reporter luminescence; at 3.6 µM; stronger effect = higher value
# [11] = VP16 transactivation inhibitors, counter-screen for SRC1 inhibitor project, cell-based, luminescence, high throughput (AID 588824; in the data active = inhibition above about 25%); conditions: cell-based VP16 transactivation luciferase luminescence; at 3.6 µM; stronger effect = higher value
# [12] = molecular target: Nuclear receptor coactivator 1 (Homo sapiens) (UniProt Q15788); assay: SRC1 coactivator transcriptional activity inhibitors, confirmation, cell-based, luminescence, quadruplicate (AID 588820;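 active = mean inhibition above 46.68%, the untreated control wells mean plus 3 SD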;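 note: 0% = DMSO wells and 100% = gossypol 36 µM treated wells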); conditions: HEK293 GAL4-SRC1 luciferase reporter, at 3.6 µM, stronger effect = higher value
# Protein phosphatase methylesterase 1 (Homo sapiens), sequence (Q9Y570 whole entry, looked up): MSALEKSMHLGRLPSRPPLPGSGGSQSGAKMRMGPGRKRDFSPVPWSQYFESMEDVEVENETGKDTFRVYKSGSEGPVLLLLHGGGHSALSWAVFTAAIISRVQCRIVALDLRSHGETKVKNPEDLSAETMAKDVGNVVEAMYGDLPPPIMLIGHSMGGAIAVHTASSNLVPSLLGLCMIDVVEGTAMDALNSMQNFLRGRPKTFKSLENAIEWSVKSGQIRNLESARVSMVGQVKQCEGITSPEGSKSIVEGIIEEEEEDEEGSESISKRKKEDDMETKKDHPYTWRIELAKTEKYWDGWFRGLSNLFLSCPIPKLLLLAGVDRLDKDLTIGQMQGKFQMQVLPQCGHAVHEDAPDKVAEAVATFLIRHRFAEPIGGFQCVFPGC
# Nuclear receptor coactivator 2 (Homo sapiens), sequence (Q15596 whole entry, looked up, the tested form may be a part): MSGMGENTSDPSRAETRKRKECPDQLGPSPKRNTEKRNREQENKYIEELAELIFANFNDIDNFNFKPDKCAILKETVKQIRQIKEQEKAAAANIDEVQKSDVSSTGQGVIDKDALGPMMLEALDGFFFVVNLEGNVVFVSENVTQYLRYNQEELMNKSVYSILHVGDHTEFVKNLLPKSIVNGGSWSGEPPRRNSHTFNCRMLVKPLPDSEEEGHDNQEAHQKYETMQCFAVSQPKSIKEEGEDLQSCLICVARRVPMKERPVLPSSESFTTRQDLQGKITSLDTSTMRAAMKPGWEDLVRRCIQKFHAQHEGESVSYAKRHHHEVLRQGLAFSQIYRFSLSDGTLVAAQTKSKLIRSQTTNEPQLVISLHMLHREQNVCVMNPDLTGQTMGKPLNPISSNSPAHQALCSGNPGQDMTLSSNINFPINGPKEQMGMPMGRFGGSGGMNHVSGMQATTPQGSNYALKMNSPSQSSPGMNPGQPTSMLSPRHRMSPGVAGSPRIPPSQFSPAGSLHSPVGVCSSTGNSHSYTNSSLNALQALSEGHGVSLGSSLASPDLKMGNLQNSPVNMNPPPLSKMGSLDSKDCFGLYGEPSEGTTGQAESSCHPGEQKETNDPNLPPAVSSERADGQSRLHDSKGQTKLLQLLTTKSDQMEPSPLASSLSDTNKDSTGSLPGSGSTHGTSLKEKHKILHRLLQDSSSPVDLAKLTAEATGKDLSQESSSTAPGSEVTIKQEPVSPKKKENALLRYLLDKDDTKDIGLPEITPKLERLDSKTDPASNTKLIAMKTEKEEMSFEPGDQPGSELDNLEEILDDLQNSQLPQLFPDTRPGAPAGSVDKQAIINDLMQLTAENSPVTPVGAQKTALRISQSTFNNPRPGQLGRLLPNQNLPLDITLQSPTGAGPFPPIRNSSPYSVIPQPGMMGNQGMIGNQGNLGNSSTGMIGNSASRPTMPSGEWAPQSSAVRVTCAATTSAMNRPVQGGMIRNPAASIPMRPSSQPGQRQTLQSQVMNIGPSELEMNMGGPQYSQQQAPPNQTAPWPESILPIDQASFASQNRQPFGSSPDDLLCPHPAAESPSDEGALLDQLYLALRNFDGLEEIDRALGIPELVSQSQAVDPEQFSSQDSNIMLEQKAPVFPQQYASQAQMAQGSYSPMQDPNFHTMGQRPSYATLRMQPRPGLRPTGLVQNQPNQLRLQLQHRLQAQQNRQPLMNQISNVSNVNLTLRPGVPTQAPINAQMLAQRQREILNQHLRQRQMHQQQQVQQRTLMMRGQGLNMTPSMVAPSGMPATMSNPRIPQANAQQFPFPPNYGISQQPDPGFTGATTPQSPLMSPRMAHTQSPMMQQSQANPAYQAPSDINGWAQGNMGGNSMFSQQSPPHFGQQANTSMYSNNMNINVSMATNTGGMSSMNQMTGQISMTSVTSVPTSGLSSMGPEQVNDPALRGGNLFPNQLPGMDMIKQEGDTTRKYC
# Glutathione S-transferase omega-1 (Homo sapiens), sequence (P78417 whole entry, looked up): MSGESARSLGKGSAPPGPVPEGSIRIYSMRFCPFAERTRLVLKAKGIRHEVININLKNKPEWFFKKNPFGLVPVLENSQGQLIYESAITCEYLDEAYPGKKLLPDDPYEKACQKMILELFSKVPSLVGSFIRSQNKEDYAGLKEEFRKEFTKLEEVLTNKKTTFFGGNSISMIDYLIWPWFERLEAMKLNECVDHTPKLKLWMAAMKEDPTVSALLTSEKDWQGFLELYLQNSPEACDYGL
# Steroidogenic factor 1 (Homo sapiens), sequence (Q13285 whole entry, looked up, the tested form may be a part): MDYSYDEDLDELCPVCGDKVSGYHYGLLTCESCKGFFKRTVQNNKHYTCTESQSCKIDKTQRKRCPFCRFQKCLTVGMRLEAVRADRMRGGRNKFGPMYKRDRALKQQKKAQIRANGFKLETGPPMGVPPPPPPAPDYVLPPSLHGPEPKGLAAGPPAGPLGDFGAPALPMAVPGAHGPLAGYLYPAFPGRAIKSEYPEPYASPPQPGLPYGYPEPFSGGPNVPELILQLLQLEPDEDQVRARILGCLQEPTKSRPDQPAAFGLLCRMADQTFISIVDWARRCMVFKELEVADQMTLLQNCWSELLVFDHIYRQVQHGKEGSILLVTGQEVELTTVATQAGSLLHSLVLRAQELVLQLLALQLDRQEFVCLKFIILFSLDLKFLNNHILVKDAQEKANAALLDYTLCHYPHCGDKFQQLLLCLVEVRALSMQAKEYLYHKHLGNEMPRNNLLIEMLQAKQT
# Nuclear receptor subfamily 5 group A member 2 (Homo sapiens), sequence (O00482 whole entry, looked up): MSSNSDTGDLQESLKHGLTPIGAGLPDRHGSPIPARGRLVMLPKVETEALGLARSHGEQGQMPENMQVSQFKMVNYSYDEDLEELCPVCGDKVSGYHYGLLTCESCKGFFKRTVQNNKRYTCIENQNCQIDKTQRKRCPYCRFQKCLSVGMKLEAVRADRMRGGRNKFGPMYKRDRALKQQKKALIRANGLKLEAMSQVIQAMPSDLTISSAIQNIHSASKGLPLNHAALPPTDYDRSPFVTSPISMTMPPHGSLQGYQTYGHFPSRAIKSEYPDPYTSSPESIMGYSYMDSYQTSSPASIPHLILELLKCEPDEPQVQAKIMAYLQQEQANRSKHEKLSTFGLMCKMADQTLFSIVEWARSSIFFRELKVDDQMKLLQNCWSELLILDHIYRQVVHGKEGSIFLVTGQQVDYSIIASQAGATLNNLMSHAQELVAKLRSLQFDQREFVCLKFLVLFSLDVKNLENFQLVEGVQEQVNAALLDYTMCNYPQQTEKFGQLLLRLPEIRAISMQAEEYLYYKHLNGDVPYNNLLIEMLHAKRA
# Nuclear receptor coactivator 3 (Homo sapiens), sequence (Q9Y6Q9 whole entry, looked up, the tested form may be a part): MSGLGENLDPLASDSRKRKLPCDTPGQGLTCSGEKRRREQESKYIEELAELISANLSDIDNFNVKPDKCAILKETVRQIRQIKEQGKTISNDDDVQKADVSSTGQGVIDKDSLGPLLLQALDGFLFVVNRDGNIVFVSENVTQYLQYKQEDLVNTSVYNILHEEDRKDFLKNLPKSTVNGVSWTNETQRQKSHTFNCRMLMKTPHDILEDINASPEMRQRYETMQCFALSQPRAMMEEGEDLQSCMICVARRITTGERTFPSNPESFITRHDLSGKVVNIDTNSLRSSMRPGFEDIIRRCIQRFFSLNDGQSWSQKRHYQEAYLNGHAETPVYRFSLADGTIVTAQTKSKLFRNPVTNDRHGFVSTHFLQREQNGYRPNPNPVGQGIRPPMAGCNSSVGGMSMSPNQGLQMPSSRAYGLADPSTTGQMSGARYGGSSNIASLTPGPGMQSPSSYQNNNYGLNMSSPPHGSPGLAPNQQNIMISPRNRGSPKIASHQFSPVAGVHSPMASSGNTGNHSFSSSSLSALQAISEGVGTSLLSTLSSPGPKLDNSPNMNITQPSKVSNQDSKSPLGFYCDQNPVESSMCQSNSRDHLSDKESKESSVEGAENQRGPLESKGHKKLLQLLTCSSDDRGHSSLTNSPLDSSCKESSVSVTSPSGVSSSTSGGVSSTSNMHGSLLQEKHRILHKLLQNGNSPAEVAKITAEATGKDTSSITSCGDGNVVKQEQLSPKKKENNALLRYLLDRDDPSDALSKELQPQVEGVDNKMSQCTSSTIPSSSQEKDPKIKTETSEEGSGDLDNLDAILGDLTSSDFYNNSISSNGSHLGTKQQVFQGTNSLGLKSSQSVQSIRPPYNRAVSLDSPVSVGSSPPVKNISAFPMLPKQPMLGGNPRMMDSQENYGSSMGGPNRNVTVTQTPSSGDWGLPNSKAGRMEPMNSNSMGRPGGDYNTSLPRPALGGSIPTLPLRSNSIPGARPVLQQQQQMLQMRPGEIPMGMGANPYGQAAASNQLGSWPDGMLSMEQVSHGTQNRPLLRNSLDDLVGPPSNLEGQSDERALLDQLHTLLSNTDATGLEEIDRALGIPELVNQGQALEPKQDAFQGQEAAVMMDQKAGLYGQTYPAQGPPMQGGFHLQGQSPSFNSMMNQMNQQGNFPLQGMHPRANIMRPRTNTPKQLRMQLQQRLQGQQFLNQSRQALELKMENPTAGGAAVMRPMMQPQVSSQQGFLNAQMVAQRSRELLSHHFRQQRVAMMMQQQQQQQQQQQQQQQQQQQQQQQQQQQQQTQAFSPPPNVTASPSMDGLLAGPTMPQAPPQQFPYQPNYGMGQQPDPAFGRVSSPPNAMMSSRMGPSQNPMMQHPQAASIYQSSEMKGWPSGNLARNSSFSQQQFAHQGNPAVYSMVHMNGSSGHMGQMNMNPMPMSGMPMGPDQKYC
compound,measurement,setting,value
O=[N+]([O-])c1ccc(-c2nc(-c3cccs3)c(-c3cccs3)[nH]2)cc1,inhibition,[1],21.5%
same,inhibition,[2],15.5%
same,inhibition,[3],59.5% (active)
same,inhibition,[4],50.8% (active)
same,inhibition,[5],-8.61%
O=[N+]([O-])c1cccc(-c2nc(-c3cccs3)c(-c3cccs3)[nH]2)c1,inhibition,[1],13%
same,inhibition,[2],19.7%
same,inhibition,[3],55% (active)
same,inhibition,[4],42.7% (active)
same,inhibition,[5],-12.5%
Nc1ccc2oc(-c3cc(Br)ccc3Cl)nc2c1,inhibition,[1],9.02%
same,inhibition,[2],-34.3%
same,inhibition,[3],45.4% (active)
same,inhibition,[4],32.9%
same,inhibition,[5],-44.9%
Cc1oc2c(c1C(=O)c1ccccc1)C(=O)C(=O)c1ccccc1-2,inhibition,[1],18.1%
same,inhibition,[6],-18.3%
same,inhibition,[7],99.5% (active)
CC(C)(C)OC(=O)c1c(N)n(CCCN2CCCC2=O)c2nc3ccccc3nc12,inhibition,[8],57.9% (active)
CCCCn1c(NS(=O)(=O)c2ccccc2)c(S(=O)(=O)c2ccc(C)cc2)c2nc3ccccc3nc21,inhibition,[1],11.6%
same,inhibition,[2],15.2%
same,inhibition,[3],19.7%
same,inhibition,[4],24.9%
same,inhibition,[5],-6.99%
COc1cccc(/C=N/NC(=O)c2[nH]c(C)c(C(=O)N/N=C/c3cccc(OC)c3O)c2C)c1O,inhibition,[1],-31.6%
same,inhibition,[2],42.2% (active)
same,inhibition,[3],24.8%
same,inhibition,[4],17.4%
same,inhibition,[5],25.2%
C(=N\Nc1nc2ccccc2[nH]1)/c1cccc2cccnc12,inhibition,[1],60.2% (active)
same,inhibition,[9],44.8% (active)
same,inhibition,[10],8.83%
same,inhibition,[2],49.4% (active)
same,inhibition,[3],74% (active)
same,inhibition,[4],64.3% (active)
same,inhibition,[5],23.9%
CCc1ccc(S(=O)(=O)/N=C2\C=C(Nc3ccc(O)cc3)C(=O)c3ccccc32)cc1,inhibition,[1],36.8% (active)
same,inhibition,[2],90.1% (active)
same,inhibition,[3],105% (active)
same,inhibition,[4],96% (active)
same,inhibition,[5],94.3% (active)
COc1ccc(/C=C2\CN(Cc3ccccc3)C/C(=C\c3ccc(OC)c(O)c3)C2=O)cc1O,inhibition,[1],-5.14%
same,inhibition,[9],59.2% (active)
same,inhibition,[10],0.48%
same,inhibition,[11],12.4%
same,inhibition,[6],73.1% (active)
same,inhibition,[7],22.9%
CCCn1nc([N+](=O)[O-])c(C(C#N)c2nc3ccccc3s2)c(Cl)c1=O (centres undefined),inhibition,[1],28.7% (active)
same,inhibition,[6],20.4%
same,inhibition,[7],20.3%
Cc1cccc(-n2c3nc(=O)[nH]c(=O)c-3cc3cc([N+](=O)[O-])ccc32)c1,inhibition,[1],50.6% (active)
same,inhibition,[2],20.4%
same,inhibition,[3],42.1% (active)
same,inhibition,[4],47.4% (active)
same,inhibition,[5],27.6%
Fc1ccc2[nH]c3c(N4CCN(c5ccccc5)CC4)ncnc3c2c1,inhibition,[1],26.3% (active)
same,inhibition,[12],2.85%
same,inhibition,[11],15.6%
COc1ccc(-c2csc(Nc3ccc(O)cc3)n2)cc1,inhibition,[8],7.69%
CC(=O)C1C(=O)c2c(cccc2[N+](=O)[O-])C1=Nc1ccc(S(N)(=O)=O)cc1 (centres undefined),inhibition,[1],30.2% (active)
same,inhibition,[6],-19.4%
same,inhibition,[7],2.35%
CCCOc1ccc(/C=N/NC(=S)Nc2ccccc2[N+](=O)[O-])c(O)c1,inhibition,[1],27.9% (active)
same,inhibition,[6],74.5% (active)
same,inhibition,[7],84% (active)
CN1CCN(c2ccc(NC(=O)c3ccc(-c4ccc(Br)cc4)o3)cc2)CC1,inhibition,[1],37.4% (active)
same,inhibition,[2],0.51%
same,inhibition,[3],52% (active)
same,inhibition,[4],50.9% (active)
same,inhibition,[5],13.1%
C=CCNC(=O)c1ccccc1SCc1c(C)noc1C,inhibition,[8],3.92%
Cc1ccc(C(C)C)c(OCc2ccc(C(=O)N/N=C/c3ccc(O)c(O)c3)cc2)c1,inhibition,[1],-9.52%
same,inhibition,[6],-11%
same,inhibition,[7],62.6% (active)
COc1cccc(-c2nc(NC(C)C)c3ccccc3n2)c1O,inhibition,[1],23.6%
same,inhibition,[2],21.2%
same,inhibition,[3],46.5% (active)
same,inhibition,[4],57% (active)
same,inhibition,[5],-1.3%
